Test [1] concerns the target Dual specificity protein kinase CLK3 (Homo sapiens) (UniProt P49761). The conditions noted are these: at 1 µM.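 Also: each value is the mean inhibition of CLK3.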
Test [2] has as its target Dual specificity tyrosine-phosphorylation-regulated kinase 1A (Homo sapiens) (UniProt Q13627). The conditions noted are these: at 0.1 µM.
The target is the same in test [3]. The conditions noted are these: at 1 µM.
For test [4], the target named is Dual specificity tyrosine-phosphorylation-regulated kinase 1B (Homo sapiens) (UniProt Q9Y463). The conditions noted are these: at 0.1 µM.
For test [5] the target is unchanged. The note with it: at 1 µM.
For test [6], the target named is T1, Dual specificity tyrosine-phosphorylation-regulated kinase 2 (Homo sapiens) (UniProt Q92630).
T1 sequence (whole entry): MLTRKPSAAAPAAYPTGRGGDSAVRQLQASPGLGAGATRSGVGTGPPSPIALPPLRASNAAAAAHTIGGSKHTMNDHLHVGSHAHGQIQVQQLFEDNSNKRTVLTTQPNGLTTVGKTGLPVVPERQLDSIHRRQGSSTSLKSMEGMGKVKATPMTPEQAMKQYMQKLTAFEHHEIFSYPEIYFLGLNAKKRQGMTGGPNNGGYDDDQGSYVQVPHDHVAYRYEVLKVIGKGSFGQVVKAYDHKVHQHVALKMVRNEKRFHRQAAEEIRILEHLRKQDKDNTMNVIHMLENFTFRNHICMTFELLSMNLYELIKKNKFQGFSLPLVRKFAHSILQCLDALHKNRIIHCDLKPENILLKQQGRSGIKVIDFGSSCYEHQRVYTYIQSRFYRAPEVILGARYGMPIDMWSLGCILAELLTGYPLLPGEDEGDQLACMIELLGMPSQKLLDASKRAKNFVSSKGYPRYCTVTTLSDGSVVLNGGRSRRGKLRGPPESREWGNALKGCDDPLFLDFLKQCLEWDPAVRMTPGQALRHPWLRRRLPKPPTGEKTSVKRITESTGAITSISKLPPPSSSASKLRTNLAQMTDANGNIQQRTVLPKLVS
The note with it: at 0.1 µM.

The target in test [7] is T1, Dual specificity tyrosine-phosphorylation-regulated kinase 2 (Homo sapiens). The conditions noted are these: at 1 µM.
Test [8] deals with Glycogen synthase kinase-3 alpha (Homo sapiens) (UniProt P49840). The note with it: at 0.1 µM.
Test [9] shares this target. The conditions noted are these: at 1 µM.
In test [10] the target is Glycogen synthase kinase-3 beta (Homo sapiens) (UniProt P49841). The conditions noted are these: at 0.1 µM.
Test [11] has the same target. The note with it: at 1 µM.
For test [12], the target named is Homeodomain-interacting protein kinase 1 (Homo sapiens) (UniProt Q86Z02). The note with it: at 0.1 µM.
The target is the same in test [13]. The conditions noted are these: at 1 µM.
For test [14], the target named is T2, Homeodomain-interacting protein kinase 4 (Homo sapiens) (UniProt Q8NE63).
T2 sequence (whole entry): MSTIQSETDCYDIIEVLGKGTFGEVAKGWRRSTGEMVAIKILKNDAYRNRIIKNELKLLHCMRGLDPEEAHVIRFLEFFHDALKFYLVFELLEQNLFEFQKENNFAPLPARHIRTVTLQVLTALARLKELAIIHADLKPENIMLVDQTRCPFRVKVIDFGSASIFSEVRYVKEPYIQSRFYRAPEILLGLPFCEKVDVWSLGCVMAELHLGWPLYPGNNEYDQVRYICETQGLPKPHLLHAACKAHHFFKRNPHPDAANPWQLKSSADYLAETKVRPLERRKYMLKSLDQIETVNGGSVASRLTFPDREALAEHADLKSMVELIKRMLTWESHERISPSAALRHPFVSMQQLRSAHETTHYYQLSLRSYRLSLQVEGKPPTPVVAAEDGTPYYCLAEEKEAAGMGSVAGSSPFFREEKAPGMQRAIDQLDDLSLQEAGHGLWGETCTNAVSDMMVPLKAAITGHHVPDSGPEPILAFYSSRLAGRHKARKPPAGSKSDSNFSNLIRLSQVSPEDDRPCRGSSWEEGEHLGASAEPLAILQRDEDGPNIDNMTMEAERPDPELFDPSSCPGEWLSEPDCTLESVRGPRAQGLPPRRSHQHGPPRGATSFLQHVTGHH
The note with it: at 0.1 µM.

The target in test [15] is T2, Homeodomain-interacting protein kinase 4 (Homo sapiens). The note with it: at 1 µM.
The target of test [16] is Mitogen-activated protein kinase 9 (Homo sapiens) (UniProt P45984). The conditions noted are these: at 0.1 µM.
For test [17] the target is unchanged. The conditions noted are these: at 1 µM.
Test [18] has as its target Mitogen-activated protein kinase 1 (Homo sapiens) (UniProt P28482). The conditions noted are these: at 0.1 µM.
The target is the same in test [19]. The note with it: at 1 µM.
For test [20], the target named is Mitogen-activated protein kinase 3 (Homo sapiens) (UniProt P27361). The conditions noted are these: at 0.1 µM.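 Also: each value is a mean inhibition figure.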
Sequence of Mitogen-activated protein kinase 3 (Homo sapiens) (P27361 whole entry): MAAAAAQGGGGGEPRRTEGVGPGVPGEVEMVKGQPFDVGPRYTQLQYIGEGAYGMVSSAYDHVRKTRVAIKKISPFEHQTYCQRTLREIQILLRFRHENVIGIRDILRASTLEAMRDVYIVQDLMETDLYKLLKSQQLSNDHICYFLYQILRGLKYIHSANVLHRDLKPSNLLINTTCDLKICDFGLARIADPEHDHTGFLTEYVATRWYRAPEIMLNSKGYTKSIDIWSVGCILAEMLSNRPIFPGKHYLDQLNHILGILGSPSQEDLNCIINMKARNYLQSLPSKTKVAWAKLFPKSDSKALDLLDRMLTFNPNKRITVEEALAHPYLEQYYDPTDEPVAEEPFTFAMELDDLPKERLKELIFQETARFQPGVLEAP

Sequence of Homeodomain-interacting protein kinase 1 (Homo sapiens) (Q86Z02 whole entry, looked up): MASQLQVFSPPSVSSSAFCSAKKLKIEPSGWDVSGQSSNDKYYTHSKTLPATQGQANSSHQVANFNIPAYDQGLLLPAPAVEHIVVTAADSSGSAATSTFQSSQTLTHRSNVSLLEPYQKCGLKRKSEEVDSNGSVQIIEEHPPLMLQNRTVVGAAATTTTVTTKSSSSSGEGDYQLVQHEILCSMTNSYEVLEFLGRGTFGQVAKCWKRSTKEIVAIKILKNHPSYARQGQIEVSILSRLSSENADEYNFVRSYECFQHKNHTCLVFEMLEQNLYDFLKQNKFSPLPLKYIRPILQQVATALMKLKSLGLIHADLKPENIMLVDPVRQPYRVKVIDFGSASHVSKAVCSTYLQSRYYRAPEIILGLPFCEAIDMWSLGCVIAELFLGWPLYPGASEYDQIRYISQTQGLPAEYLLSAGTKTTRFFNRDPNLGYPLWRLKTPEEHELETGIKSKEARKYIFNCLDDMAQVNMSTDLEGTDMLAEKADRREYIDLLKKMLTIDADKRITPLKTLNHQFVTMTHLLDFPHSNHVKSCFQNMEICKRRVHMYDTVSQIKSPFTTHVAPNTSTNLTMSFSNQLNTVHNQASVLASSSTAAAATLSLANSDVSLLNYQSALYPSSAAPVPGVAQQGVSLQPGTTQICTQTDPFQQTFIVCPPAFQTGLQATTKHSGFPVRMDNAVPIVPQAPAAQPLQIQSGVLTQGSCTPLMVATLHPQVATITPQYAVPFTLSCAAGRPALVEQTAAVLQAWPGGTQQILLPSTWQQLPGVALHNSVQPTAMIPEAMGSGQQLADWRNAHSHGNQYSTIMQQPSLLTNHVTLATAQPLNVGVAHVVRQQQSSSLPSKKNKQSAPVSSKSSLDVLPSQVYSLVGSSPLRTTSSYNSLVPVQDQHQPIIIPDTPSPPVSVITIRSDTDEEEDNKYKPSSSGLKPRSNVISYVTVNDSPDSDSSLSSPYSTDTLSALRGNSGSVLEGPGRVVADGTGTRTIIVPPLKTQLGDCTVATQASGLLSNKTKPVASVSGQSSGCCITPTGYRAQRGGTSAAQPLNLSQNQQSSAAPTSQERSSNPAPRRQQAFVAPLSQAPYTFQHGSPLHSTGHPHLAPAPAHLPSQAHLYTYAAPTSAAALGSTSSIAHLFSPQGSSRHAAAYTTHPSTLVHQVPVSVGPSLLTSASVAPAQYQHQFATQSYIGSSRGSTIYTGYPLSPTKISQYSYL
Sequence of Dual specificity tyrosine-phosphorylation-regulated kinase 1B (Homo sapiens) (Q9Y463 whole entry, looked up): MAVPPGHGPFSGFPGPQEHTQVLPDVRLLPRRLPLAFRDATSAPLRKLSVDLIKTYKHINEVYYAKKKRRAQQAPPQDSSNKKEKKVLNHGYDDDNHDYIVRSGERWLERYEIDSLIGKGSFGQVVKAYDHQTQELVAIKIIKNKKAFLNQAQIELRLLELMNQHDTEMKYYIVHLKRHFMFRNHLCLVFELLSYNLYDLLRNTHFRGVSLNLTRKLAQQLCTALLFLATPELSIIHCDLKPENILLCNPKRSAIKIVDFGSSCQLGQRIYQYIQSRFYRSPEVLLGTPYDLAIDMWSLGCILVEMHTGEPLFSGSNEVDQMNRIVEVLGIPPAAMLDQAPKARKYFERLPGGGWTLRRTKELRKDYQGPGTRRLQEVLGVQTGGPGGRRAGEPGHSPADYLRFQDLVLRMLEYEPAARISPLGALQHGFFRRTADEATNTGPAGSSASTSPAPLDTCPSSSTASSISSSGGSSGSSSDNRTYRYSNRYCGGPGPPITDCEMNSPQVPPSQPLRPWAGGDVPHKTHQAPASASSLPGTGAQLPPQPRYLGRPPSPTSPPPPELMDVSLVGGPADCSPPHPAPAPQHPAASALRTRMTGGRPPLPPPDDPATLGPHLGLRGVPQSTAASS
Sequence of Glycogen synthase kinase-3 alpha (Homo sapiens) (P49840 2-483 limits assumed): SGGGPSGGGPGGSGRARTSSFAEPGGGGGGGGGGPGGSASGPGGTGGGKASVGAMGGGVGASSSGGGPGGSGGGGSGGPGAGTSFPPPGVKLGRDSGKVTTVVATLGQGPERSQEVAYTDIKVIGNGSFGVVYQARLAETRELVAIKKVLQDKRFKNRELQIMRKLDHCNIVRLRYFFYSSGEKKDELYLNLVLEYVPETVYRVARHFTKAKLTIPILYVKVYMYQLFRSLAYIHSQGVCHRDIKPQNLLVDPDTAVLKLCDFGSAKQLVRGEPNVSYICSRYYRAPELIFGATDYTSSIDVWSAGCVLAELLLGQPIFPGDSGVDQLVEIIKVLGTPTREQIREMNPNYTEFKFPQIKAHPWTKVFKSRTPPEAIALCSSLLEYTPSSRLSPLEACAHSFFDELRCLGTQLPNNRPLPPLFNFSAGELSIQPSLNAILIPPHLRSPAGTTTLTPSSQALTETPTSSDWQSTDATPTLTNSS
Sequence of Dual specificity protein kinase CLK3 (Homo sapiens) (P49761 whole entry, looked up): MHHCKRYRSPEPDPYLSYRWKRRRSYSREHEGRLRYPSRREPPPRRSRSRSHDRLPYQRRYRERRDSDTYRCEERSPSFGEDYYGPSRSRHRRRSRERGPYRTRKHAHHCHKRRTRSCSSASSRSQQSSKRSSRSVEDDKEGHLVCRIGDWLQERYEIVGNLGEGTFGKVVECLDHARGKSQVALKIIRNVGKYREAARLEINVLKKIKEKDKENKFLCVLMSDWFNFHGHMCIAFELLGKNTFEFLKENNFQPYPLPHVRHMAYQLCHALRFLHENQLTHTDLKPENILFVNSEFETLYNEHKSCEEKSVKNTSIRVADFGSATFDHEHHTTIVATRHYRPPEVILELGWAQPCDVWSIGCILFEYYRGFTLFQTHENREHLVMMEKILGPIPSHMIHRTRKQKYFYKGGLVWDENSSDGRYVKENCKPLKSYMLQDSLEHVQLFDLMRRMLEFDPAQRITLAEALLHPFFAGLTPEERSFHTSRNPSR
Sequence of Mitogen-activated protein kinase 1 (Homo sapiens) (P28482 whole entry): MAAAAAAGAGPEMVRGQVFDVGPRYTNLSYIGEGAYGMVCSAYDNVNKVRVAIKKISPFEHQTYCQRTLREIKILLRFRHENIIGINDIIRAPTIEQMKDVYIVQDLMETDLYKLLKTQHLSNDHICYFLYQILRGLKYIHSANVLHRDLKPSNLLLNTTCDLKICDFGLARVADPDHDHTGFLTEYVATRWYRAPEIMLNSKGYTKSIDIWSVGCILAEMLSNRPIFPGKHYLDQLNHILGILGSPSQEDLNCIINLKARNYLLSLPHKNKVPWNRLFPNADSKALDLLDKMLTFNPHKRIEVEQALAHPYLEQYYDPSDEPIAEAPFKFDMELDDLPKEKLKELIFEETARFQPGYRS
Sequence of Glycogen synthase kinase-3 beta (Homo sapiens) (P49841 whole entry, looked up): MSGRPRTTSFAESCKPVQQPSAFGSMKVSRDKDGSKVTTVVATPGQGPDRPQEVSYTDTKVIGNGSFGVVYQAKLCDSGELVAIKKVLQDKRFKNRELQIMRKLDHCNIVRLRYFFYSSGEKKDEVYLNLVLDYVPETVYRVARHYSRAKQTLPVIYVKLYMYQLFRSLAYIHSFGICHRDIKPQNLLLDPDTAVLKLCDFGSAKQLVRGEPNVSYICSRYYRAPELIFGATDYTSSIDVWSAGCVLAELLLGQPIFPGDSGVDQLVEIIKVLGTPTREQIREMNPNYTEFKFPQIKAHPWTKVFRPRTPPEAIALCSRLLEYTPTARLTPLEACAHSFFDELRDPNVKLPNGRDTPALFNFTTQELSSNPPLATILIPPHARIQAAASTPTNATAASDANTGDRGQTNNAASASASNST
Sequence of Mitogen-activated protein kinase 9 (Homo sapiens) (P45984 whole entry, looked up): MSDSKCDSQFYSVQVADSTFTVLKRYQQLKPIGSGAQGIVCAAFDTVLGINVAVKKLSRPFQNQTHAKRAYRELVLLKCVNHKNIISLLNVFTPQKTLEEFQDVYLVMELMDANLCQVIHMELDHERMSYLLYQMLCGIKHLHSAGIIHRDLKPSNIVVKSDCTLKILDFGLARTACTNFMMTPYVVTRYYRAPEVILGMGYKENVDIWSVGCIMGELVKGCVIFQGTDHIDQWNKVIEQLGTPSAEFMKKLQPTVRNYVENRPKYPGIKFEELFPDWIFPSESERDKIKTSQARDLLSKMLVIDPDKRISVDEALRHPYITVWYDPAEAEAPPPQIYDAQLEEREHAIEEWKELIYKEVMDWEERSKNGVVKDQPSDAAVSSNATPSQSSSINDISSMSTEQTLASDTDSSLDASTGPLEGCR

Consider `COc1cccc(COc2cc(-n3cnc4ccccc43)sc2C(N)=O)c1`, for which the inhibition – broadly, the relative decrease from the control value, in per cent – in test [1] was -0.91%; in test [2], 0.34%; in test [3], -0.09%; in [4], -0.5%; in test [5], -2.7%; in [6], -0.21%. Besides, the inhibition in [7] was -2.08%; in test [8], 1.06%; in test [9], 3.48%; in [10], 0.09%; in test [11], 2.12%; in test [12], -6.56%. In addition, the inhibition is 1.66% in [13]; -0.59% in [14]; 2.84% in test [15]; 2.36% in [16]; -2.62% in [17]; 1.13% in [18]. Besides, the inhibition in [19] is 1.97%; in test [20], 2.69%.

Turning to `CCn1c(-c2nonc2N)nc2c(C#CC(C)(C)O)ncc(OC[C@@H]3CCCN3)c21`, the inhibition was -0.53% in test [1]; -0.49% in test [2]; -0.73% in [3]; -2.29% in test [4]; -1.07% in [5]; 0.4% in [6]. The inhibition in [7] is -2.07%; in [8], 9.78%; in [9], 44.4%; in test [10], 9.2%; in test [11], 46.9%; in test [12], -6.24%. Besides, the inhibition is 6.03% in test [13]; 0.03% in test [14]; 0.31% in test [15]; -0.05% in [16]; 0.92% in test [17]; 1.59% in test [18]. Moreover, the inhibition was 1.3% in test [19] and 1.69% in test [20].

Consider `COc1cc(C=NNc2ncnc3c2cnn3Cc2ccccc2)ccc1O`, for which the inhibition in [1] is 9.8%; in [2] it was 3.11%; in test [3], 9.48%; in test [4] it was 3.37%; in test [5], 8.92%; in test [6], -4.67%. Moreover, the inhibition is -1.79% in test [7]; 5.54% in test [8]; 19.6% in test [9]; 5.36% in [10]; 17.7% in [11]; -2.83% in test [12]. The inhibition was 1.68% in test [13]; -0.49% in [14]; 2.59% in [15]; -0.98% in test [16]; -0.48% in test [17]; 2.37% in [18]. Besides, the inhibition in test [19] was -6.99%; in [20], -2.79%.

For `NS(=O)(=O)c1ccc(-c2ccc3c(NC(=O)C4CC4)n[nH]c3c2)cc1`, the inhibition in test [1] was 2.75%; in test [2] it was 2.37%; in test [3], 5.69%; in test [4], 0.86%; in test [5], 3.29%; in [6], 1.63%. Besides, the inhibition came out at 3.47% in [7]; 5.27% in test [8]; 8.87% in test [9]; 4.15% in test [10]; 7.66% in [11]; 2.52% in [12]. The inhibition in [13] was 7.94%; in [14], 3.34%; in test [15] it was 4.2%; in test [16], 3.73%; in test [17], 4.23%; in test [18], 2.15%. In addition, the inhibition came out at 3% in test [19] and 1.44% in [20].

As to `COc1cccc(-n2ncc3c(N/N=C/c4ccncc4)ncnc32)c1`, the inhibition in test [1] is 19.3%; in test [2] it was 28.7%; in [3], 72.3%; in test [4], 16.2%; in test [5], 53.9%; in [6] it was 14.2%. Besides, the inhibition in [7] was 58.9%; in test [8] it was 85.7%; in test [9], 90%; in [10], 83.4%; in [11], 89.2%; in [12] it was 26.6%. Besides, the inhibition in test [13] was determined as 69.8%; in test [14], 19.6%; in test [15] it was 61.3%; in [16], 0.79%; in test [17], 11.2%; in test [18], 5.32%. Further, the results for the inhibition in [19] and in test [20] were 7.16% and 4.96%, respectively.

Take `Nc1nonc1-c1nc2cnccc2n1C1CCCCC1`: the inhibition in test [1] is 2.98%; in test [2], 34.3%; in test [3], 78%; in test [4], 23.4%; in test [5], 71.2%; in test [6], -2.75%. Besides, the inhibition in [7] was -0.12%; in test [8], 66.1%; in [9] it was 90.8%; in test [10], 62.5%; in test [11] it was 90%; in test [12], -0.6%. Also, the inhibition in [13] was 16.1%; in [14], 0.63%; in [15] it was 10.3%; in [16], -0.52%; in test [17] it was -0.67%; in test [18], -1.37%. Besides, the inhibition in test [19] was 1.38%; in [20] it was -0.87%.

`NS(=O)(=O)c1ccc(N/C=C2\C(=O)Nc3ccc4ncsc4c32)cc1`: the inhibition in test [1] came out at 9.47%; in [2] it was 21.7%; in [3] it was 74.4%; in test [4], 9.26%; in [5] it was 44.9%; in test [6] it was 6.51%. Also, the inhibition in test [7] stood at 29%; in [8], 25.2%; in test [9], 62.8%; in test [10], 26.1%; in test [11], 65.1%; in [12], 3.83%. The inhibition was 34.7% in test [13]; 1.88% in test [14]; 11.8% in test [15]; 5.59% in test [16]; 20.2% in test [17]; 8.37% in test [18]. Further, the inhibition in [19] turned out to be 31.1%; in [20] it was 5.66%.

The record behind these values is ChEMBL document CHEMBL1961873, “Compounds: GSK PKIS; Assays: Nanosyn kinase panel” (2012).
